Measured values as given in PubChem BioAssay AID1159580 (chemical genetic matrix, 2015).
Where “and” joins values, the source holds several entries; their conditions need not be identical. Identical values can stand only once. Out of some 5,500 compounds screened, about 2,000 (36%) were called active. Not shown: some 18% with an inconclusive outcome. Rule as the data show it: active = normalized growth mostly below about 0.91 (no sharp cut-off); inconclusive = no clear call, values can overlap the other calls; inactive = mostly above about 0.92. The list shows a part of the results.

Assay: chemical genetic growth profiling, strain panel (AID 1159580);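 also: tested at 20 µM; growth read once vehicle control cultures reached saturation at 30 °C; 1 = growth at the plate median or of vehicle wells; lower values mean less growth of the strain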
Conditions: S. cerevisiae deletion strains, growth OD

Measured: normalized growth

O=C1C(O)=C(O)C(=O)C(O)=C1O
inactive: locus YAL013W, strain DEP1, active compounds read low 0.983 | locus YAL021C, strain ccr4, active compounds read low 1 | locus YAL026C, strain drs2, active compounds read low 1.02 | locus YAL030W, strain snc1, active compounds read low 1 | locus YBL061C, strain skt5, active compounds read low 1.03 | locus YBR009C, strain hhf1, active compounds read low 0.992 | locus YBR021W, strain FUR4, active compounds read low 1.01 | locus YBR023C, strain chs3, active compounds read low 1.02 | locus YBR171W, strain sec66, active compounds read low 1.02 | locus YBR229C, strain ROT2, active compounds read low 0.964 | locus YBR231C, strain swc5, active compounds read low 1.02 | locus YBR279W, strain paf1, active compounds read low 1.01 | locus YCL011C, strain gbp2, active compounds read low 0.991 | locus YCL016C, strain dcc1, active compounds read low 1.02 | locus YCL029C, strain bik1, active compounds read low 0.991 | locus YCL061C, strain MRC1, active compounds read low 1.01 | locus YCL069W, strain vba3, active compounds read low 1.03 | locus YCR088W, strain abp1, active compounds read low 1.01 | locus YDL005C, strain med2, active compounds read low 1.01 | locus YDL035C, strain GPR1, active compounds read low 1 | locus YDL040C, strain nat1, active compounds read low 0.997 | locus YDL074C, strain BRE1, active compounds read low 0.968 | locus YDL101C, strain DUN1, active compounds read low 0.965 | locus YDL134C, strain PPH21, active compounds read low 0.983 | locus YDL185W, strain tfp1, active compounds read low 0.959 | locus YDL192W, strain arf1, active compounds read low 0.99 | locus YDR001C, strain nth1, active compounds read low 1 | locus YDR069C, strain doa4, active compounds read low 1.01 | locus YDR101C, strain arx1, active compounds read low 1.01 | locus YDR137W, strain rgp1, active compounds read low 0.984 | locus YDR150W, strain NUM1, active compounds read low 0.968 | locus YDR159W, strain sac3, active compounds read low 0.977 | locus YDR162C, strain NBP2, active compounds read low 0.939 | locus YDR195W, strain ref2 0.999 | locus YDR297W, strain sur2, active compounds read low 1.02 | locus YDR318W, strain mcm21, active compounds read low 1.03 | locus YDR334W, strain swr1, active compounds read low 1.01 | locus YDR335W, strain msn5, active compounds read low 1.01 | locus YDR388W, active compounds read low 0.991 | locus YDR392W, strain spt3, active compounds read low 1.04 | locus YDR502C, strain sam2, active compounds read low 0.996 | locus YEL003W, strain gim4, active compounds read low 1.02 | locus YEL037C, strain rad23, active compounds read low 0.998 | locus YEL061C, strain CIN8 (second series), active compounds read low 1.01 | locus YEL061C, strain CIN8, active compounds read low 0.987 | locus YER015W, strain faa2, active compounds read low 1.01 | locus YER016W, strain bim1, active compounds read low 1.01 | locus YER110C, active compounds read low 0.986 | locus YER111C, strain swi4, active compounds read low 0.991 | locus YER155C, strain BEM2 (second series), active compounds read low 1.01 | locus YER155C, strain BEM2, active compounds read low 1 | locus YER167W, strain BCK2, active compounds read low 1.01 | locus YFR010W, strain ubp6, active compounds read low 1 | locus YGL078C, strain dbp3, active compounds read low 0.977 | locus YGL086W, strain mad1, active compounds read low 1.02 | locus YGL167C, strain pmr1, active compounds read low 1 | locus YGL173C, strain kem1, active compounds read low 1.01 | locus YGL227W, strain vid30, active compounds read low 1.01 | locus YGL240W, strain doc1, active compounds read low 1.02 | locus YGL248W, strain PDE1, active compounds read low 0.974 | locus YGL253W, strain hxk2, active compounds read low 1 | locus YGR078C, strain PAC10, active compounds read low 0.971 | locus YGR135W, strain pre9, active compounds read low 0.968 | locus YGR229C, strain SMI1, active compounds read low 0.969 | locus YGR252W, strain gcn5, active compounds read low 1.04 | locus YHR013C, strain ard1, active compounds read low 1.03 | locus YHR027C, strain rpn1, active compounds read low 1.02 | locus YHR030C, strain SLT2, active compounds read low 1 and 0.988 | locus YHR079C, strain IRE1 (second series), active compounds read low 1 | locus YHR079C, strain IRE1, active compounds read low 0.973 | locus YHR094C, strain hxt1, active compounds read low 0.984 | locus YHR129C, strain ARP1, active compounds read low 0.994 | locus YHR142W, strain chs7, active compounds read low 1.02 | locus YHR200W, strain rpn10, active compounds read low 1 | locus YIL066C, strain RNR3, active compounds read low 0.977 | locus YIL073C, strain SPO22, active compounds read low 1.07 | locus YIL125W, strain kgd1, active compounds read low 0.967 | locus YIR030C, strain dcg1, active compounds read low 0.993 | locus YJL092W, strain hpr5, active compounds read low 1.01 | locus YJL095W, strain BCK1 (second series), active compounds read low 1.02 | locus YJL095W, strain BCK1, active compounds read low 0.991 and 0.993 | locus YJL115W, strain asf1, active compounds read low 1 | locus YJL129C, strain trk1, active compounds read low 1.03 | locus YJL134W, strain LCB3, active compounds read low 0.995 | locus YJL154C, strain vps35, active compounds read low 1.02 | locus YJL164C, strain tpk1, active compounds read low 1 | locus YJL166W, strain qcr8, active compounds read low 1.01 | locus YJL168C, strain set2, active compounds read low 0.996 | locus YJL187C, strain SWE1 (second series), active compounds read low 0.961 | locus YJL187C, strain SWE1, active compounds read low 1.01 | locus YJR043C, strain POL32, active compounds read low 1.03 | locus YJR066W, strain TOR1, active compounds read low 0.941
